# From PubChem
# TDP1 cell CPT = qHTS for Inhibitors of human tyrosyl-DNA phosphodiesterase 1 (TDP1): qHTS in cells in presence of CPT. 420,000 tested, 12% active. Potency, µM (titrated, usually from 46.2 µM), inactives show top-dose activity change, negative = growth inhibition, most hits filed as inhibitors. chicken DT40 Tdp1-/-;hTDP1 cells + 20 nM CPT, ATP luminescence, 48 h; also: potency is read from the fitted curve at half-maximal effect; % is scaled to controls: 0 for no effect and ±100 for the full control effect; nearly all actives have a fitted effect of over 55% in size
#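 Cell growth measured by CellTiter-Glo luminescence after a minimum 48 h, 37 C compound exposure with 20 nM CPT in Tdp1-knockout DT40 cells stably expressing hTDP1, seeded 400/well; qHTS titration format.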
# D3 ag = qHTS of D3 Dopamine Receptor Agonist: qHTS. 410,000 tested, 0.58% active. D3R DiscoveRx beta-arrestin cells, luminescence, 90 min. D(3) dopamine receptor (Homo sapiens), P35462. max activation, %; in the data active = max activation above about 30%; also: 0% is about no effect
# Target sequence (P35462 whole entry, looked up): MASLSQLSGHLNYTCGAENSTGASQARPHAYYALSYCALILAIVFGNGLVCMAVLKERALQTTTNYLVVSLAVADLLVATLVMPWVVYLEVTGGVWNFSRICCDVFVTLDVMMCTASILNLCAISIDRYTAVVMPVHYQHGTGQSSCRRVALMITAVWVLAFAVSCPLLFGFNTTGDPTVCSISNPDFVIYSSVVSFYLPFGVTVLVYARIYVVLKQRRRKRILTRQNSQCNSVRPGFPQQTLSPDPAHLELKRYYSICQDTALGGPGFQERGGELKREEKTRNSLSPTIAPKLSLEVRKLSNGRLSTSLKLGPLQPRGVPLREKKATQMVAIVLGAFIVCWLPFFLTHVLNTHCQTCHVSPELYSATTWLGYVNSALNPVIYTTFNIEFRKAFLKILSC
#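 Agonist-mode cell screen: cells plated at 1500/well and incubated overnight at 37 °C, then exposed to library compounds for 90 min at 37 °C. Detection reagent was added for 30–60 min at room temperature, and luminescence was read.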
# IL1B secr inh = qHTS for Inhibitors of Inflammasome Signaling: IL-1-beta AlphaLISA Primary Screen | AID 743279, 2014 | activity change, % at 57.5 µM | 360,000 tested, 4.7% active | THP-1 LPS/ATP IL-1B secretion, AlphaLISA, 16 h; hits give low values; in the data active = activity change below about -50%; inconclusive = mostly about -30% to -49%; also: % is scaled to controls: 0 for no effect and ±100 for the full control effect
#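 Secreted IL-1B measured by AlphaLISA bead assay after 16 h compound exposure of THP-1 cells; compounds (final up to 57.5 uM) added 1 h before LPS (250 ng/mL) and ATP (1.25 mM) stimulation; lower signal means less secretion.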
# TDP1 cell noCPT = qHTS for Inhibitors of human tyrosyl-DNA phosphodiesterase 1 (TDP1): qHTS in cells in absence of CPT; DT40 Tdp1-/- hTDP1 cells, no CPT, ATP luminescence, 48 h; Potency, µM (highest dose often 46.2 µM), inactives show top-dose activity change, negative = growth inhibition, most hits filed as inhibitors; 420,000 tested, 15% active; AID 686978, 2013; also: potency is read from the fitted curve at half-maximal effect; % is scaled to controls: 0 for no effect and ±100 for the full control effect; nearly all actives have a fitted effect of over 55% in size
#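 No-CPT arm: Tdp1-/-;hTDP1 DT40 cells (400/well) plus compounds, incubated ≥48 hr at 37 °C. Readout CellTiter-Glo luminescence.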
# ClpP mod = qHTS Assay for Activators of ClpP. Potency, µM (highest dose often 57.5 µM), inactives show at the highest dose activity change, negative = active. purified B. subtilis ClpP, FRET peptide cleavage, 20 min. AID 651965, 2013. 340,000 tested, 1.9% active; active = well fitted falling curve with a large enough effect; inconclusive = small, poorly fitted or top-dose-only effect; inactive = no such curve, though single readings can be large or run the other way; also: potency is read from the fitted curve at half-maximal effect; the source files actives as falling curves though it sought activators and does not explain the sign; nearly all actives have a fitted effect of over 65% in size
#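 ClpP 10 microg/mL final, pH 8 Tris/KCl buffer with BSA, glycerol, Tween-20; compound pinned in; FRET-FV substrate; RT 20 min; Ex320/Em430; ΔFRET vs ADEP 5.8 microM, DMSO, no enzyme.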
# DRD3 antagonist = qHTS of D3 Dopamine Receptor Antagonist: qHTS | D3R cells, DiscoveRx beta-arrestin luminescence, antagonist mode; hits give low values | 360,000 tested, 2.5% active | max response, negative = inhibition, %; in the data active = max response below about -50%; inconclusive = no clear call, values can overlap the other calls; also: % is scaled to controls: 0 for no effect and ±100 for the full control effect
#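 Cells expressing the human receptor were seeded at 1500 cells/well, incubated overnight at 37 degrees C in 5% CO2, then exposed to library compounds with dopamine controls for 90 minutes at 37 degrees C before luminescent detection.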
# An asterisk follows results filed as active; i = inactive; ? = inconclusive; . = not tested or not shown; ! = not confirmed by another sample. This is a sample that favours compounds with a hit; in the whole collection about 21% have one here. Unless noted, calls follow the shape of the dose curve; as a rule, active = well fitted inhibition curve with a large enough effect; inconclusive = small, poorly fitted or top-dose-only effect; inactive = flat fitted curve, though single readings scatter.
SMILES,TDP1 cell CPT,D3 ag,IL1B secr inh,TDP1 cell noCPT,ClpP mod,DRD3 antagonist
CN(CC(=O)N1CCOCC1)Cc1c(Cl)cccc1NC(=O)c1ccccc1,?,0,.,?,.,.
Cc1ccc(CN2CCc3c(OCc4ccc(F)cc4)cccc3C2=O)cc1,?,-3,-62*,?,-9%,-23
CN1CCc2c(OCC(=O)N3N=C(c4cccs4)CC3c3ccc(F)cc3)cccc2C1=O (stereo unspecified),12µM*,-1,-67*,29µM*,?,-3
O=C(Nc1nccs1)[C@@H]1CC=C[C@@H]2CCN(C3CC3)C(=O)[C@@H]21,-6%,.,.,-8%,-1%,.
Cc1nn(-c2ccccc2)c(N2CCCC2)c1/C=N/NC(=O)c1ccccc1O,?,-2,15,?,-6%,11
Cc1c(NC(=O)c2cc(-c3cccs3)nc3ccccc23)c(=O)n(-c2ccccc2)n1C,?,4,-89*,21µM*,.,26
COc1ccc(CN2CCN(Cc3ccc4ccccc4c3)CC2)cc1OC,?,-49,?,18µM*,-1%,-76*
Cc1ccc(CNC(=O)NC2COc3ccccc3C2)cc1 (stereo unspecified),-10%,-17,.,-22%,0%,.
O=C(CCc1nc(-c2ccccc2Cl)no1)NC1CCCCC1,?,-10,9,21µM*,.,-2
CC(=O)Oc1ccc2c(c1)C(=O)c1ccccc1CO2,-1%,-12,-7,-2%,-4%,?
CN(C(=O)c1ccccc1)c1ccccc1C(=O)NCCc1ccccc1,?,-1,7,?,-1%,?
COc1ccc(C2Nc3ccccc3C(=O)N2c2ccc(F)cc2)cc1CSc1ccccn1 (stereo unspecified),?,7,22,-33%,8.9µM*,9
CCc1ccc(NC(=O)C2CCN(S(=O)(=O)c3c(C)noc3C)CC2)cc1,?,6,1,18µM*!,1%,-7
COc1cccc(NC(=S)N(CCCN2CCOCC2)Cc2cn(C)c3ccccc23)c1,9.2µM*,-25,-13,15µM*,0%,-20
Cc1ccc(SC[C@H](c2ccccc2)N2CCN(CC(C)C)CCC2=O)cc1,16µM*,-68,-6,12µM*,0%,-89*
O=C(N/N=C/C=N/NC(=O)c1ccco1)c1ccco1,-19%,2,10,0%,-4%,-11
CCN1CCN(C(c2ccccc2OC)c2nnnn2C2CCCCC2)CC1 (stereo unspecified),4%,-12,-2,-22%,-6%,-19
CC(C)C[C@H](NC(=O)OCC1c2ccccc2-c2ccccc21)C(=O)O,-3%,-6,8,-13%,-8%,-5
Cc1cc(N2CCCC2=O)cc(C)c1S(=O)(=O)Nc1c(C)nn(C)c1C,-17%,7,33,-24%,.,7
CCNc1ccc(C(=O)N/N=C/c2c(C)nn(-c3ccccc3)c2N2CCCC2)cc1[N+](=O)[O-],18µM*,-6,18,?,1%,3
CCOC(=O)C1CCCCN1C(=O)CCc1nnc(-c2ccc3c(c2)OCO3)o1 (stereo unspecified),-24%,-3,1,-25%,?,-9
CC(=O)c1ccc2c(c1)CC1(C2)Cc2cc3c(cc2C1)C(=O)CC3 (stereo unspecified),5.2µM*,-4,14,3.3µM*,1%,-5
C=Cc1ccc(CC2(C)C(=O)Nc3c(Cl)cccc32)cc1 (stereo unspecified),0%,-4,23,?,1%,-67*
CSc1ccc(Cn2c(C)c(C(=O)NCc3ccc4c(c3)OCCO4)sc2=O)cc1,?,-11,-30,?,-1%,-6
CC(=O)c1ccc(N2CCN(S(=O)(=O)c3cc4c(cc3C)NC(=O)CO4)CC2)cc1,-24%,-2,1,?,3%,-5
C[C@@H]1CN([C@H](C)CO)S(=O)(=O)c2ccc(C3=CCCCC3)cc2O[C@H]1CN(C)C(=O)Cc1cccnc1,?,-6,-24,26µM*,1%,-7
CC(C)c1ccccc1NC(=O)Nc1nc(C(N)Cc2ccc(C(F)(F)F)cc2)cs1 (stereo unspecified),13µM*,14,-18,23µM*,-6%,37
